ELG1 genotoxic: genotoxicity induction in ELG1-luciferase HEK293T cells. hit rate 1.3% among 330,000. HEK293T ELG1-luciferase reporter, luminescence, 16 h. Potency, µM (titrated, usually from 46 µM), without a hit: at the top dose activity change, positive = activation, usual class: activators. AID 504466; further: % of control where 0% means no effect; nearly all actives have a fitted effect of over 60% in size
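Genotoxicity was scored as increased ELG1-luciferase reporter signal, measured by ONE-Glo luminescence (30 min, room temperature). Compound or vehicle exposure of the HEK293T reporter cells lasted 16 hr at 37°C.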
NPC1 prom act: activates the NPC1 promoter | Huh7 NPC1 promoter luciferase reporter, 24 h | Potency, µM (titrated, usually from 9.22 µM), without a hit: at the top dose activation, most hits filed as activators | hit rate 2.4% among 320,000; further: % of control where 0% means no effect; nearly all actives have a fitted effect of over 60% in size
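NPC1 promoter–luciferase Huh7 cells; 24 h compound; luminescence.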
Rab9 prom act: Rab9 promoter activation | Huh7 Rab9 promoter-luciferase reporter, luminescence, 24 h | hit rate 2.8% among 320,000 | Potency, µM (series often up to 9.22 µM), without a hit: top-dose activation, negative = inhibition, actives largely listed as activators; further: % of control where 0% means no effect; nearly all actives have a fitted effect of over 60% in size
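Measured in stably transfected Huh7 cells bearing a Rab9 promoter–luciferase construct: 24 h compound treatment at 37 °C, followed by luminescence detection.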
FLuc counter: counter-screen for miR-21 project: firefly luciferase inhibitors or activators; Potency, µM (top dose mostly 57.5 µM), inactives show top-dose activity change, negative = inhibition, actives largely listed as inhibitors; hit rate 6.9% among 360,000; purified FLuc, Km substrates, luminescence inhibition; P08659;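 further: plate controls were vehicle for no effect and reference inhibitor for full effect; nearly all actives have a fitted effect of over 55% in size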
Target sequence (P08659 whole entry, looked up): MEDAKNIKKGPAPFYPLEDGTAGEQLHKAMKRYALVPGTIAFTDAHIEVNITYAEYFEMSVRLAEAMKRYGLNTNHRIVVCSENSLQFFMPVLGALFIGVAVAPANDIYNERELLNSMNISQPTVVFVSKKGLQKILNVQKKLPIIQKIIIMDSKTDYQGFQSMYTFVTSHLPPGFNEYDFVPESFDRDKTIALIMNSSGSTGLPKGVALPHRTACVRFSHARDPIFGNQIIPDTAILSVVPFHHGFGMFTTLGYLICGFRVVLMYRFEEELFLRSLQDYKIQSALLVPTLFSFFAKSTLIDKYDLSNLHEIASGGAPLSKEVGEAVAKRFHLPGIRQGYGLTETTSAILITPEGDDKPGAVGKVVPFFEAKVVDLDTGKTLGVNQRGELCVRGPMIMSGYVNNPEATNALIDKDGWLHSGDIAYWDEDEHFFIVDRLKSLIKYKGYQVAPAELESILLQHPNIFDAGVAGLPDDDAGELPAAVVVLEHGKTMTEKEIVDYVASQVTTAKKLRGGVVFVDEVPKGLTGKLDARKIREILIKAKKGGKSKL
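Purified P. pyralis luciferase, 10 nM final, with Km-level 10 uM D-luciferin and 10 uM ATP in 50 mM Tris acetate pH 7.5, 10 mM Mg acetate, 0.01% Tween-20, 0.05% BSA; 6-point qHTS titration about 60 µM downward; luminescence read.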
KinaseGlo FLuc: counter-screen: inhibitors of Kinase-Glo firefly luciferase; AID 1379; Q27757; Potency, µM (doses to about 38.3 µM), without a hit: at the top dose activity change, negative = inhibition, usual class: inhibitors; Kinase-Glo luciferase, ATP luminescence, 8 min; hit rate 0.28% among 200,000; further: on the % scale 0 is the no-effect control and ±100 the full control effect; nearly all actives have a fitted effect of over 60% in size
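Compound is pinned into ATP-containing buffer (10 uM ATP, imidazole pH 7.2, 7 mM MgCl2). Kinase-Glo luciferase reagent is then added. Light output is recorded following an 8-min room-temperature incubation.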
SMN2 splice up: enhancers of SMN2 splice variant expression. Potency, µM (titrated, usually from 46.1 µM), without a hit: at the highest dose activity change, positive = activation, hits mostly activators. AID 1458. hit rate 2.8% among 210,000. HEK293 SMN2-luciferase splicing reporter, luminescence, 30-36 h; further: % of control where 0% means no effect; nearly all actives have a fitted effect of over 55% in size
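qHTS luciferase splicing reporter: luminescence rises when SMN2 exon 7 is included in transfected HEK293 cells. Compound exposure lasted 30-36 h at 37C, with 4.5 mM final sodium butyrate as control, followed by a ONE-Glo read.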
* marks the source's active call; other numbers are inactive results; ? = inconclusive; . = no result shown; [ ] = remark or other dose. Hits are enriched below; roughly 7.5% of the tested compounds scored in any of these assays. The call rests on the fitted dose curve; in most records, active means well fitted curve in the direction sought with a large enough effect; inconclusive means small, poorly fitted or top-dose-only effect, or another doubt; inactive means no such curve, though single readings can be large; an effect the other way counts as inactive or inconclusive. Potency means the concentration at half of the fitted maximal effect.

SMILES	ELG1 genotoxic	NPC1 prom act	Rab9 prom act	FLuc counter	KinaseGlo FLuc	SMN2 splice up
Cc1cc(C(=O)CN2C(=O)C(=O)N(CCC3=CCCCC3)C2=O)c(C)n1C	-5%	.	.	.	.	.
Cc1ccc(NC(=O)c2cc(F)c(F)cc2Cl)nc1	?	1.8µM*	0.89µM*	8.5µM*	-8%	.
Cc1ccc(NC(=O)Cn2c(-c3nonc3N)nc3ccccc32)cc1C	.	.	.	-18%	.	10µM*
O=C1C2C3C=CC(C3)C2C(=O)N1c1ccc2c(c1)OCO2 (configuration not stated)	-2%	6%	-2%	-23%	1%	.
CC1CCCN(Cc2c(O)ccc3c(=O)c(-c4ccccc4Cl)c(C(F)(F)F)oc23)C1 (configuration not stated)	.	.	.	0%	.	-3%
COCCN(C(=O)COC(=O)/C=C/c1nc2ccccc2s1)c1c(N)n(Cc2ccccc2)c(=O)[nH]c1=O	-22%	2%	-2%	21µM*	.	.
CCOc1cccc2oc(-c3ccccc3Cl)cc(=O)c12	.	.	.	.	-21%[39.9 µM]	.
O=C(Nc1ccc(SC(F)F)cc1)C1=COCCO1	2.6µM*	1.3µM*	1µM*	4.8µM*	-7%	11µM*
CC(C)NS(=O)(=O)c1ccc(OCC(=O)N(C)Cc2ccccc2)cc1	3%	-1%	0%	1%	-1%	-10%
CCCCC(=O)Nc1ccc(NC(=S)NC(=O)CC(C)C)cc1OC	0%	-4%	4%	14%	10%	?
Cc1cccc(Nc2nc(-c3ccccc3)c(C(=O)Nc3cccnc3)s2)c1	-6%	8%	20%	17µM*	5%	-92%
O=C(CCS(=O)(=O)c1ccccc1)Nc1nc2c(s1)COc1ccccc1-2	-5%	0%	1%	1%	-4%	-3%
O=C(CSc1nnc(-c2cccs2)o1)N1CCCCC1	9.2µM*	2.5µM*	1.6µM*	21µM*	-5%	13µM*
Cc1cc(-c2ccccc2)nc(N/N=C/c2ccccc2)n1	17%	?	?	6.7µM*	.	.
COc1ccc(CCNC(=O)c2ccc3c(c2)CCN3S(=O)(=O)c2ccc(C)cc2)cc1	.	.	.	-6%	.	-12%
CCCC(=O)N1CCN(c2ccc(NC(=S)NC(=O)c3cccc(C)c3)cc2)CC1	-11%	-9%	-17%	1%	-3%	-51%
Cc1ccc(-n2c(C)cc(C(=O)CSc3nncs3)c2C)cc1	?	1µM*	0.5µM*	3µM*	-10%	12%
CNC(=S)N/N=C/c1ccc(N(C)C)cc1	?	3.5µM*	2.8µM*	?	.	.
CN(C(=O)CSc1nnc(NC2CCCCC2)s1)C1CCS(=O)(=O)C1 (configuration not stated)	3%	0%	3%	2%	0%	23%
CC(C)(C)c1ccc(C(=O)NC(=S)NCc2ccco2)cc1	9%	19%	8%	19µM*	.	.
Cc1ccc(C)c(Nc2ncnc3onc(C)c23)c1	.	.	.	-5%	.	.
C[C@@](N)(C(=O)O)c1ccc(P(=O)(O)O)cc1	.	.	.	.	-1%	.
O=C(Cc1ccc(-c2ccccc2)cc1)Nc1ccccc1	?	3%	16%	-1%	.	.
Cc1c(C(=O)N2CCOCC2)oc2ccc(S(=O)(=O)N3CCCC3)cc12	.	?	0.016µM*	-6%	0%	2%
Cc1ccc(O)c(C(=O)CC(=O)c2ccc(Cl)cc2)c1	?	15%	?	24µM*	.	.
COc1ccccc1NC(=O)CSc1nnc(NC(=O)C2CC2)s1	3%	-2%	2%	?	.	.
Brc1ccc(/C=N/Nc2ncnc3c2cnn3Cc2ccccc2)cc1	2%	-4%	-7%	-2%	2%	3%
Cc1cc(O)c(C2=Nc3ccccc3SC(c3ccc(Cl)cc3)C2)c(=O)o1 (configuration not stated)	7.3µM*	-3%	3%	4.8µM*	-5%	-60%
Cc1ccc(Nc2nc(N/N=C/c3c[nH]c4ccccc34)nc(N3CCOCC3)n2)cc1	-8%	0%	1%	?	3%	8%
